Experimental data as given in PubChem BioAssay.
Unmarked numbers belong to inactive results. How the calls were made is not given here.

The compounds below were run against Pantothenate synthetase (Mycobacterium tuberculosis (strain ATCC 25618 / H37Rv)) (UniProt P9WIL5) (assay: Recombinant Mtb pantothenate synthetase (PanC) inhibitors, coupled enzyme, confirmatory (AID 375;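 further: 0% = full reaction with vehicle and 100% = no enzyme background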)). Settings: coupled enzyme assay; at 10 µM, stronger effect = higher value.
Chain of Pantothenate synthetase (Mycobacterium tuberculosis (strain ATCC 25618 / H37Rv)) (P9WIL5 whole entry, looked up): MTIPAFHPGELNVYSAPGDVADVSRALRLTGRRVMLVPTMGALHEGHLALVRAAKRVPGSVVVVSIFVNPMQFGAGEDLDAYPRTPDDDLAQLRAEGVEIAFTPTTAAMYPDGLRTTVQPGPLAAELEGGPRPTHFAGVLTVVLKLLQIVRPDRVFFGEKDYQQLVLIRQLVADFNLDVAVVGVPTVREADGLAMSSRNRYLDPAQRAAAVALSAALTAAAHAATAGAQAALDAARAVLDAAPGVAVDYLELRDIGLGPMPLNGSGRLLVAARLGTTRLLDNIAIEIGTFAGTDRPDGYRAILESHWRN

Structure (SMILES)	inhibition [%]
COCCn1c(SCC(=O)Nc2nnc(C)s2)nnc1-c1c[nH]c2ccccc12	0
Cc1ccc(S(=O)(=O)N2CCCC2C(=O)n2nc(C)cc2C)cc1 (stereo not given)	0
CCOC(=O)c1cc(CC)sc1NC(=O)CCC(=O)O	2
C/C=C/c1ccc(OCCn2cncn2)c(OC)c1	0
O=C(c1cnc2sccn2c1=O)N1CCc2ccccc2C1	0
